Experimental data from the supplement of paper PMC6555819.

Experiments:
Experiment in all cases: PBM binding z-score (relative to random genomic background probes); higher = stronger binding; sequences stand for … in GC…GCGATTGACAGCGTAGAATGAAGG
[1] = system: FXR:RXRa (NR concentration 270 nM, RXRa partner concentration 90 nM)
How it was run: (§1)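 Each nuclear receptor dimer, without ligand, was incubated for 1 h on custom Agilent 4×180K protein-binding microarrays. Binding was detected with antibodies against each partner (one per run), and scanned fluorescence was regression-normalized. The binding z-scores are referenced to random human genomic background probes.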

[2] = system: LXRa:RXRa (NR concentration 270 nM, RXRa partner concentration 90 nM)
How it was run: as §1

[3] = system: LXRa homodimer (NR concentration 270 nM)
How it was run: as §1

[4] = system: LXRb:RXRa (NR concentration 270 nM, RXRa partner concentration 90 nM)
How it was run: as §1

[5] = system: LXRb homodimer (NR concentration 270 nM)
How it was run: as §1

[6] = system: PPARa:RXRa (NR concentration 270 nM, RXRa partner concentration 90 nM)
How it was run: as §1

[7] = system: PPARg:RXRa (NR concentration 180 nM, RXRa partner concentration 90 nM)
How it was run: as §1

[8] = system: PPARg:RXRa 270nM:90nM, anti-RXR (NR concentration 270 nM, RXRa partner concentration 90 nM)
How it was run: as §1

[9] = system: PPARg:RXRa 30nM:10nM, anti-RXR (NR concentration 30 nM, RXRa partner concentration 10 nM)
How it was run: as §1

[10] = system: PPARg:RXRa 90nM:30nM, anti-RXR (NR concentration 90 nM, RXRa partner concentration 30 nM)
How it was run: as §1

Row | Sequence | PBM binding z-score [1] | PBM binding z-score [2] | PBM binding z-score [3] | PBM binding z-score [4] | PBM binding z-score [5] | PBM binding z-score [6] | PBM binding z-score [7] | PBM binding z-score [8] | PBM binding z-score [9] | PBM binding z-score [10]
1 | ATCGAAAGGTCGAAGGTCAGTATACCCACCCGAA | 5.6 | 4.68 | 1.05 | 4.53 | 0.966 | 5.61 | 6.96 | 6.43 | 3.83 | 5.97
2 | ATCTAAAGGTCGAAGGTGAGTATACCCACCCGAA | 4.51 | 4.47 | 0.846 | 3.2 | 1.12 | 4.71 | 5.11 | 5.19 | 2.76 | 4.36
3 | TGAATGACGTTAAAGATCAGGGAACGTGGCGTCG | -0.238 | -0.18 | -0.178 | -0.538 | 0.178 | -0.0143 | 0.989 | 1.26 | 0.931 | 1.28
4 | CGAACTAGGTCAGAACAGGACATTGAAGGATGAT | 1.42 | 1.55 | 0.178 | 0.649 | -0.13 | 3.32 | 5.42 | 4.48 | 1.68 | 3.62
5 | TTACGAAGGTGAAAGGTCGTTGATGCACGCCTTG | 3.43 | 3.33 | 0.283 | 2.75 | -0.598 | 5.25 | 8.12 | 7.35 | 6.74 | 8.17
6 | CGTCCAAGGTCAAGGGCAGTGAAAGAGACTCGAA | 7.12 | 4.83 | 0.283 | 3.68 | 0.0141 | 5.93 | 5.48 | 5.38 | 1.76 | 4.07
7 | CGTCAAAGTTCAACTAATGTAACGTAAAGCACGC | 7.05 | 6.09 | 4.93 | 4.21 | 2.34 | 4.77 | 4.72 | 5.26 | 2.95 | 4.56
8 | ATTTGTAGGTTAGGGTCATTCAGAAAGTAGGGAA | 5.22 | 4.68 | 2.51 | 4.9 | 3.24 | 5.52 | 6.37 | 5.83 | 3.41 | 5.27
9 | CAAACCAGGTCACGAAAGGTCAAAGTCGAATGAC | 7.94 | 8.2 | 8.63 | 7.45 | 3.02 | 6.66 | 9.2 | 7.84 | 5.15 | 7.6
10 | CAAACTAGGTCACCGGAAAGTCAAAGTCCGCATG | 4.54 | 3.74 | 0.834 | 2.79 | 0.685 | 5.64 | 9.52 | 7.27 | 5.72 | 7.23
11 | GATAAAGGGTCAGCTAGAGGCCAGAGTATGGAAA | 5.39 | 3.97 | 0.0664 | 3.27 | 0.0558 | 5.06 | 4.3 | 4.76 | 2.03 | 3.31
12 | CGAACTAGGTCAACGACAGTGAATCTCCGCACGC | 3.59 | 2.08 | 0.0952 | 1.47 | -0.0209 | 4.54 | 7.37 | 6.13 | 3.91 | 5.64
13 | ATGTGTAGGTTACATCCGGGTCATTCAGGCTATG | 2.23 | 4.19 | 1.76 | 2.87 | 0.855 | 3.45 | 2.44 | 2.64 | 0.934 | 2.02
14 | TATTGTAGATCAAAGGTTAAGAAAGCCGAAGCCT | 1.52 | 2.61 | 0.529 | 2.07 | 0.724 | 4.99 | 8.15 | 8.41 | 7.59 | 9.21
15 | CCTACTGGGCGACGAAAGGTCATTGATTCAGTGA | 3.21 | 3.92 | 4.32 | 3.94 | -0.175 | 4.31 | 2.37 | 3.74 | 1.35 | 2.73
16 | ATCTGTAGGTTAGGGTCATTCAGAAAGTAGGGAA | 4.95 | 4.18 | 1.54 | 4.44 | 2.08 | 4.99 | 4.27 | 4.32 | 2.09 | 3.76
17 | CGAACTAGGTCACCAGGATAGTGAAGAGGTTGGA | 4.03 | 2.47 | 0.115 | 1.87 | -0.103 | 5.37 | 8.87 | 6.98 | 4.74 | 6.8
18 | ATCTCTAGGTAAAGTTCATTGAAAGATCGATAGA | 2.67 | 3.78 | 4.69 | 2.63 | 1.81 | 3.5 | 4.69 | 5.51 | 3.5 | 5.54
19 | CGTCCAAGGTCAATGCGAGGTCAGTGAAAGCATT | 7.21 | 6.04 | 4.28 | 5.1 | 1.25 | 5.46 | 4.59 | 4.98 | 1.48 | 3.65
20 | CGAACTAGGTCAAAGGACAGTCAAAGGCGACGTA | 4.15 | 2.73 | -0.061 | 1.89 | -0.231 | 5.68 | 10.2 | 8.68 | 8.42 | 9.11
21 | CGTCCAAGGTCATAGGAGGTCATTGAAGACAGAT | 7.83 | 7.82 | 7.86 | 6.99 | 1.61 | 5.94 | 5.65 | 5.98 | 2.75 | 4.71
22 | ATCAAAAGGTCGAAGGTGAGTATACCCACCCGAA | 5.02 | 4 | 0.531 | 2.87 | 0.821 | 5.02 | 5.28 | 5.42 | 3.17 | 4.75
23 | CGAACTAGGTCAAAGCACAGTGAAAGGCGACGTA | 3.1 | 2.6 | -0.247 | 1.56 | -0.247 | 5.18 | 8.01 | 6.88 | 5.18 | 7.17
24 | CGTCCAAGGTCACAGGAGGTCAGTGAAGACAGAT | 7.67 | 7.39 | 4.32 | 5.97 | 0.764 | 6 | 6.76 | 6.69 | 3.37 | 5.61

Row | Sequence | PBM binding z-score [1] | PBM binding z-score [2] | PBM binding z-score [3] | PBM binding z-score [4] | PBM binding z-score [5] | PBM binding z-score [6] | PBM binding z-score [7] | PBM binding z-score [8] | PBM binding z-score [9] | PBM binding z-score [10]
25 | ATATGTAGGTTAGGGTCATTGAGAAAGTAGGGAA | 4.91 | 4.11 | 1.17 | 4.32 | 2.74 | 5.89 | 7.58 | 6.31 | 4.39 | 5.93
26 | CCTAGTTGGCCAAGGTCACACACGCTATAGGTAC | 3.78 | 3.61 | 1.6 | 3.73 | 0.597 | 3.8 | 2.42 | 2.88 | 0.959 | 1.94
27 | CGAACTGGGTCACCAGGACAGTGAAGAGGTTGGA | 3.32 | 1.63 | -0.247 | 1.24 | -0.906 | 4.99 | 8.62 | 6.73 | 4.52 | 6.31
28 | AGTCAAATTTCATCTAGGTAACGTAAGATATGCT | -0.224 | -0.221 | 0.168 | 0.0477 | 0.362 | 0.347 | 1.02 | 0.0693 | 0.291 | 0.178
29 | GATACACGGTCAAGGCCAGAGTACGCGTATTGAT | 0.0472 | 0.275 | -0.18 | -0.406 | -0.667 | -0.0579 | 0.695 | -0.00524 | -0.0944 | -0.0776
30 | CGAACTAGGTCACCAGGACGGTGAAGAGGTTGGA | 3.75 | 2.3 | -0.206 | 1.19 | -0.86 | 5.23 | 8.37 | 6.93 | 4.31 | 6.43
31 | CGAACTAGGTCAAAGGACAGTGACAGGCGACGTA | 4.22 | 2.82 | 0.19 | 1.88 | -0.493 | 5.56 | 10.5 | 8.72 | 8.9 | 9.48
32 | AGTCAAAGTTCATCTAGGTATCGTAAGATATGCT | 6.52 | 5.79 | 5.29 | 3.63 | 2.09 | 4.52 | 6.38 | 5.82 | 3.16 | 5.19
33 | CGTCCAAGGTCAACAGGTCAGTGAAAGCGACGTG | 7.08 | 5.58 | 1.56 | 4.45 | 0.945 | 5.84 | 5.65 | 6.07 | 2.82 | 4.88
34 | ATATGTAGGTTAGGCTCATTCAGAAAGTAGGGAA | -0.281 | -0.0164 | -0.0399 | 0.129 | 0.223 | 2.21 | 2.96 | 2.43 | 0.952 | 1.84
35 | CCCACTGGGCCATTCAGAGGTCATTGATCATATG | 2.54 | 4.33 | 5.65 | 3.72 | 0.313 | 3.79 | 2.37 | 3.28 | 0.826 | 2.27
36 | CGTCCAAGGTCATGGGAGGTCAGTGAAGACAGAT | 7.92 | 7.36 | 5.12 | 6.35 | 0.656 | 6.08 | 6.25 | 6.11 | 2.74 | 5.07
37 | CCTGGCAGGCCAGGGTCACTCAAGCATTTCGCTT | 2.34 | 2.07 | -0.539 | 2.18 | -1.2 | 3.35 | 0.292 | 1.27 | -0.621 | 0.206
38 | TAGCCTAGCTCATTCAGGGGCCAGTATAGAAAGC | -0.836 | -1 | -1.16 | -0.368 | -0.132 | -1.13 | -0.0519 | -0.988 | -0.46 | -0.823
39 | ATATGTAGGTTACATCCGGGTCATTCTGGCTATG | 2.03 | 3.94 | 1.66 | 3.12 | 0.83 | 4.43 | 6.19 | 4.83 | 2.69 | 3.95
40 | ATATGTAGGGTAGGGTCATTCAGAAAGTAGGGAA | 4.09 | 4.09 | 2.32 | 5.19 | 4.59 | 5.28 | 7.32 | 5.53 | 3.19 | 4.91
41 | ATATGTAGGTTCGGGTCATTCAGAAAGTAGGGAA | 3.32 | 2.84 | 1.01 | 3.38 | 1.52 | 4.37 | 4.22 | 4.12 | 1.6 | 3.34
42 | ATAAGTAGGTTAGGGTCATTCAGAAAGTAGGGAA | 4.83 | 4.27 | 1.68 | 4.53 | 2.04 | 5.65 | 8.07 | 7.06 | 4.72 | 7
43 | CCGTACGGGTCAAGGTTATAGCACGGGTGGTACG | 5.23 | 3.78 | -0.221 | 3.11 | -0.132 | 4.76 | 4.03 | 4.28 | 1.2 | 2.77
44 | CAAACTAGGTCACGAAAGGGCAAAGTCGAATGAC | 5.72 | 6.91 | 2.43 | 5.14 | 0.531 | 5.68 | 9.64 | 7.9 | 6.2 | 8.08
45 | CGAACTAGGTCAAAGGACAGAGAAAGGCGACGTA | 4.22 | 2.87 | -0.0116 | 1.9 | -0.178 | 5.58 | 10.3 | 8.77 | 8.15 | 9.91
46 | CGAACTAAGTCACCAGGACAGTGAAGAGGTTGGA | -0.00843 | -0.109 | -0.233 | -0.378 | -0.234 | 0.219 | 0.494 | 0.0365 | 0.0312 | -0.255
47 | CGAACTAGGTCAAAGGACAGCGAAAGGCGACGTA | 4.22 | 2.78 | -0.185 | 1.94 | -0.366 | 5.76 | 10.8 | 8.88 | 9.93 | 10.3
48 | CCTGCTAGGTCAATGGTCAGCTCAAGCAGCTCGC | 3.28 | 2.16 | -0.232 | 1.42 | 0.134 | 3.19 | 4.54 | 5.03 | 2.8 | 5.14
